# The panel holds about 79,000 compounds, 15% with a hit somewhere; the sample as a whole holds those more often. A number with no mark means an inactive call. Calls of active or inactive are those of the source. Rule as the data show it: active = growth inhibition above about 70%; inactive = the rest.
# Experiments:
# [1] = NCI Yeast Anticancer Drug Screen. Data for the rad52 strain (AID 147);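 also: 0% = growth of vehicle-treated control cultures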; conditions: S. cerevisiae rad52 mutant growth inhibition, active compounds read high
# In short: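 Vehicle-treated cultures served as the reference for growth inhibition of compound-exposed yeast bearing a DNA repair mutation.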
# [2] = NCI Yeast Anticancer Drug Screen. Data for the wt1 strain (AID 149);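 also: 0% = growth of vehicle-treated wt1 cultures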; conditions: S. cerevisiae wt1 strain (SPY 50644) growth inhibition, active compounds read high
# In short: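 Vehicle-normalised growth inhibition; strain wt1; compound exposure.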
# [3] = NCI Yeast Anticancer Drug Screen. Data for the rad50EPP+ strain (AID 151);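 also: 0% = growth of vehicle-treated control cultures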; conditions: S. cerevisiae rad50 mutant strain, active compounds read high
# In short: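 In this screen, rad50EPP+ yeast were exposed to compounds. Growth inhibition was scored against vehicle-treated controls.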
# [4] = NCI Yeast Anticancer Drug Screen. Data for the mgt1 strain (AID 153); conditions: S. cerevisiae mgt1 mutant growth inhibition, active compounds read high
# In short: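 mgt1 strain exposed; growth vs vehicle control recorded as inhibition.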
# [5] = NCI Yeast Anticancer Drug Screen. Data for the rad50 strain (AID 155);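 also: 0% = growth of vehicle-only cultures of the same strain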; conditions: S. cerevisiae rad50 strain growth inhibition, active compounds read high
# In short: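 A DNA repair-deficient yeast mutant serves as the test organism; compound-induced growth inhibition is calculated against vehicle-treated cells.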
# [6] = NCI Yeast Anticancer Drug Screen. Data for the mec2-1 strain (AID 157); conditions: S. cerevisiae mec2-1 strain, active compounds read high
# In short: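 Vehicle-treated cultures served as reference for growth inhibition of compound-exposed mec2-1 yeast.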
# [7] = NCI Yeast Anticancer Drug Screen. Data for the rad14 strain (AID 159);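 also: 0% = growth of vehicle-treated control cultures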; conditions: S. cerevisiae rad14 strain growth inhibition, active compounds read high
# In short: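 Vehicle-treated cultures served as the baseline for growth inhibition of a DNA repair-mutant yeast strain exposed to each compound.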
# [8] = NCI Yeast Anticancer Drug Screen. Data for the sgs1 mgt1 strain (AID 161);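 also: 0% = growth of cultures given vehicle only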; conditions: S. cerevisiae sgs1 mgt1 strain, active compounds read high
# In short: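 Mutant yeast exposed to compound; growth scored against vehicle-only wells.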
# [9] = NCI Yeast Anticancer Drug Screen. Data for the CLN2oe strain (AID 163);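 also: 0% = growth of vehicle-only control cultures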; conditions: S. cerevisiae CLN2oe strain, active compounds read high
# In short: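 Inhibition relative to vehicle-treated yeast is reported. Cells: strain with genetic alteration in cell-cycle control, grown with compound.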
# [10] = NCI Yeast Anticancer Drug Screen. Data for the cln2 rad14 strain (AID 165);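 also: 0% = growth equal to vehicle treated cultures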; conditions: S. cerevisiae cln2 rad14 strain, active compounds read high
# In short: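 Each compound was tested on cln2 rad14 yeast. Inhibition of growth was calculated against vehicle-exposed controls.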
# [11] = NCI Yeast Anticancer Drug Screen. Data for the bub3 strain (AID 167); conditions: S. cerevisiae bub3 mutant strain, active compounds read high
# In short: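 Inhibition values come from growth of compound-treated mutant yeast normalised to vehicle-treated controls.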
# [12] = NCI Yeast Anticancer Drug Screen. Data for the wt2 strain (AID 169);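 also: 0% = growth of vehicle-treated yeast cultures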; conditions: S. cerevisiae wt2 strain growth inhibition, active compounds read high
# In short: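 Inhibition of yeast growth was determined after compound treatment, normalised to controls receiving only vehicle.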
# [13] = NCI Yeast Anticancer Drug Screen. Data for the mlh1 strain (AID 171);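 also: 0% = growth of vehicle-treated control cultures of the same strain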; conditions: S. cerevisiae mlh1 strain growth inhibition, active compounds read high
# In short: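 Vehicle-normalised growth inhibition of a repair- or checkpoint-altered yeast strain following compound treatment.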
# [14] = NCI Yeast Anticancer Drug Screen. Data for the sgs1 strain (AID 173);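 also: 0% = growth of vehicle-only control cultures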; conditions: S. cerevisiae sgs1 mutant, active compounds read high
# In short: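 Screen format: yeast with repair or checkpoint alterations, compound exposure, growth read relative to vehicle.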
# [15] = NCI Yeast Anticancer Drug Screen. Data for the mlh1 rad18 strain (AID 175); conditions: S. cerevisiae mlh1 rad18 strain growth inhibition, active compounds read high
# In short: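 Vehicle-treated cultures served as the reference for growth inhibition in a yeast strain carrying DNA damage repair alterations exposed to each compound.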
# [16] = NCI Yeast Anticancer Drug Screen. Data for the rad18 strain (AID 177); conditions: S. cerevisiae rad18 mutant growth inhibition, active compounds read high
# In short: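 Test articles were incubated with altered yeast defective in DNA damage repair. Results are given as inhibition of growth versus vehicle.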
# [17] = at 5.0 µM (retest, dose inferred, filed as 0.5)
# [18] = at 50.0 µM (retest, dose inferred, filed as 5.0)
structure (smiles),measurement,setting,value
Nc1n[n+]([O-])c2ccc(Cl)cc2[n+]1[O-],growth inhibition,[1]; at 1.2 µM,49%
same,growth inhibition,[1]; at 3.7 µM,80% (active)
same,growth inhibition,[1]; at 11.0 µM,91% (active)
same,growth inhibition,[1]; at 33.0 µM,94% (active)
same,growth inhibition,[1]; at 100.0 µM,96% (active)
same,growth inhibition,[2]; at 1.2 µM,8%
same,growth inhibition,[2]; at 3.7 µM,13%
same,growth inhibition,[2]; at 11.0 µM,31%
same,growth inhibition,[2]; at 33.0 µM,62%
same,growth inhibition,[2]; at 100.0 µM,84% (active)
same,growth inhibition,[3]; at 1.2 µM,53%
same,growth inhibition,[3]; at 3.7 µM,77% (active)
same,growth inhibition,[3]; at 11.0 µM,88% (active)
same,growth inhibition,[3]; at 33.0 µM,91% (active)
same,growth inhibition,[3]; at 100.0 µM,94% (active)
same,growth inhibition,[4]; at 1.2 µM,1%
same,growth inhibition,[4]; at 3.7 µM,27%
same,growth inhibition,[4]; at 11.0 µM,36%
same,growth inhibition,[4]; at 33.0 µM,80% (active)
same,growth inhibition,[4]; at 100.0 µM,95% (active)
same,growth inhibition,[5]; at 1.2 µM,60%
same,growth inhibition,[5]; at 3.7 µM,79% (active)
same,growth inhibition,[5]; [17],65%
same,growth inhibition,[5]; at 11.0 µM,88% (active)
same,growth inhibition,[5]; at 33.0 µM,92% (active)
same,growth inhibition,[5]; [18],95% (active)
same,growth inhibition,[5]; at 50.0 µM,96.8% (active)
same,growth inhibition,[5]; at 100.0 µM,94% (active)
same,growth inhibition,[6]; at 1.2 µM,9%
same,growth inhibition,[6]; at 3.7 µM,22%
same,growth inhibition,[6]; [17],15%
same,growth inhibition,[6]; at 11.0 µM,57%
same,growth inhibition,[6]; at 33.0 µM,83% (active)
same,growth inhibition,[6]; [18],91% (active)
same,growth inhibition,[6]; at 50.0 µM,78% (active)
same,growth inhibition,[6]; at 100.0 µM,93% (active)
same,growth inhibition,[7]; at 1.2 µM,12%
same,growth inhibition,[7]; at 3.7 µM,32%
same,growth inhibition,[7]; at 11.0 µM,71% (active)
same,growth inhibition,[7]; at 33.0 µM,89% (active)
same,growth inhibition,[7]; at 100.0 µM,96% (active)
same,growth inhibition,[8]; [17],48%
same,growth inhibition,[8]; [18],91% (active)
same,growth inhibition,[8]; at 50.0 µM,93.2% (active)
same,growth inhibition,[9]; at 1.2 µM,6%
same,growth inhibition,[9]; at 3.7 µM,32%
same,growth inhibition,[9]; at 11.0 µM,55%
same,growth inhibition,[9]; at 33.0 µM,84% (active)
same,growth inhibition,[9]; at 100.0 µM,95% (active)
same,growth inhibition,[10]; [17],19%
same,growth inhibition,[10]; [18],93% (active)
same,growth inhibition,[10]; at 50.0 µM,76.7% (active)
same,growth inhibition,[11]; at 1.2 µM,0%
same,growth inhibition,[11]; at 3.7 µM,15%
same,growth inhibition,[11]; [17],24%
same,growth inhibition,[11]; at 11.0 µM,44%
same,growth inhibition,[11]; at 33.0 µM,81% (active)
same,growth inhibition,[11]; [18],93% (active)
same,growth inhibition,[11]; at 50.0 µM,82.8% (active)
same,growth inhibition,[11]; at 100.0 µM,90% (active)
same,growth inhibition,[12]; at 1.2 µM,8%
same,growth inhibition,[12]; at 3.7 µM,30%
same,growth inhibition,[12]; at 11.0 µM,57%
same,growth inhibition,[12]; at 33.0 µM,85% (active)
same,growth inhibition,[12]; at 100.0 µM,95% (active)
same,growth inhibition,[13]; at 1.2 µM,15%
same,growth inhibition,[13]; at 3.7 µM,38%
same,growth inhibition,[13]; at 11.0 µM,70% (active)
same,growth inhibition,[13]; at 33.0 µM,93% (active)
same,growth inhibition,[13]; at 100.0 µM,96% (active)
same,growth inhibition,[14]; at 1.2 µM,18%
same,growth inhibition,[14]; at 3.7 µM,55%
same,growth inhibition,[14]; at 11.0 µM,78% (active)
same,growth inhibition,[14]; at 33.0 µM,91% (active)
same,growth inhibition,[14]; at 100.0 µM,95% (active)
same,growth inhibition,[15]; [17],50%
same,growth inhibition,[15]; [18],97% (active)
same,growth inhibition,[15]; at 50.0 µM,94.7% (active)
same,growth inhibition,[16]; at 1.2 µM,66%
same,growth inhibition,[16]; at 3.7 µM,87% (active)
same,growth inhibition,[16]; at 11.0 µM,93% (active)
same,growth inhibition,[16]; at 33.0 µM,95% (active)
same,growth inhibition,[16]; at 100.0 µM,95% (active)
O=C(CSC(=S)N1CCCCC1)Nc1nc2c(s1)CCCC2,growth inhibition,[1]; at 1.2 µM,1%
same,growth inhibition,[1]; at 3.7 µM,6%
same,growth inhibition,[1]; at 11.0 µM,6%
same,growth inhibition,[1]; at 33.0 µM,41%
same,growth inhibition,[1]; at 100.0 µM,79% (active)
same,growth inhibition,[2]; at 1.2 µM,-9%
same,growth inhibition,[2]; at 3.7 µM,-11%
same,growth inhibition,[2]; at 11.0 µM,-13%
same,growth inhibition,[2]; at 33.0 µM,3%
same,growth inhibition,[2]; at 100.0 µM,79% (active)
same,growth inhibition,[3]; at 1.2 µM,21%
same,growth inhibition,[3]; at 3.7 µM,31%
same,growth inhibition,[3]; at 11.0 µM,38%
same,growth inhibition,[3]; at 33.0 µM,40%
same,growth inhibition,[3]; at 100.0 µM,41%
same,growth inhibition,[4]; at 1.2 µM,-8%
same,growth inhibition,[4]; at 3.7 µM,-7%
same,growth inhibition,[4]; at 11.0 µM,-16%
same,growth inhibition,[4]; at 33.0 µM,17%
same,growth inhibition,[4]; at 100.0 µM,85% (active)
same,growth inhibition,[5]; at 1.2 µM,-11%
same,growth inhibition,[5]; at 3.7 µM,-2%
same,growth inhibition,[5]; [17],31%
same,growth inhibition,[5]; at 11.0 µM,-16%
same,growth inhibition,[5]; at 33.0 µM,26%
same,growth inhibition,[5]; [18],68%
same,growth inhibition,[5]; at 50.0 µM,74.3% (active)
same,growth inhibition,[5]; at 100.0 µM,83% (active)
same,growth inhibition,[6]; at 1.2 µM,7%
same,growth inhibition,[6]; at 3.7 µM,-9%
same,growth inhibition,[6]; [17],-4%
same,growth inhibition,[6]; at 11.0 µM,1%
same,growth inhibition,[6]; at 33.0 µM,1%
same,growth inhibition,[6]; [18],45%
same,growth inhibition,[6]; at 50.0 µM,56.6%
same,growth inhibition,[6]; at 100.0 µM,79% (active)
same,growth inhibition,[7]; at 1.2 µM,-9%
same,growth inhibition,[7]; at 3.7 µM,-14%
same,growth inhibition,[7]; at 11.0 µM,-6%
same,growth inhibition,[7]; at 33.0 µM,11%
same,growth inhibition,[7]; at 100.0 µM,73% (active)
same,growth inhibition,[8]; [17],17%
same,growth inhibition,[8]; [18],87% (active)
same,growth inhibition,[8]; at 50.0 µM,86% (active)
same,growth inhibition,[9]; at 1.2 µM,3%
same,growth inhibition,[9]; at 3.7 µM,-6%
same,growth inhibition,[9]; at 11.0 µM,-14%
same,growth inhibition,[9]; at 33.0 µM,0%
same,growth inhibition,[9]; at 100.0 µM,61%
same,growth inhibition,[10]; [17],11%
same,growth inhibition,[10]; [18],70% (active)
same,growth inhibition,[10]; at 50.0 µM,72.2% (active)
same,growth inhibition,[11]; at 1.2 µM,5%
same,growth inhibition,[11]; at 3.7 µM,-8%
same,growth inhibition,[11]; [17],45%
same,growth inhibition,[11]; at 11.0 µM,-4%
same,growth inhibition,[11]; at 33.0 µM,80% (active)
same,growth inhibition,[11]; [18],92% (active)
same,growth inhibition,[11]; at 50.0 µM,86.5% (active)
same,growth inhibition,[11]; at 100.0 µM,85% (active)
same,growth inhibition,[12]; at 1.2 µM,-7%
same,growth inhibition,[12]; at 3.7 µM,-3%
same,growth inhibition,[12]; at 11.0 µM,-2%
same,growth inhibition,[12]; at 33.0 µM,22%
same,growth inhibition,[12]; at 100.0 µM,88% (active)
same,growth inhibition,[13]; at 1.2 µM,24%
same,growth inhibition,[13]; at 3.7 µM,19%
same,growth inhibition,[13]; at 11.0 µM,14%
same,growth inhibition,[13]; at 33.0 µM,43%
same,growth inhibition,[13]; at 100.0 µM,84% (active)
same,growth inhibition,[14]; at 1.2 µM,22%
same,growth inhibition,[14]; at 3.7 µM,20%
same,growth inhibition,[14]; at 11.0 µM,15%
same,growth inhibition,[14]; at 33.0 µM,52%
same,growth inhibition,[14]; at 100.0 µM,92% (active)
same,growth inhibition,[15]; [17],16%
same,growth inhibition,[15]; [18],53%
same,growth inhibition,[15]; at 50.0 µM,78.6% (active)
same,growth inhibition,[16]; at 1.2 µM,27%
same,growth inhibition,[16]; at 3.7 µM,19%
same,growth inhibition,[16]; at 11.0 µM,25%
same,growth inhibition,[16]; at 33.0 µM,23%
same,growth inhibition,[16]; at 100.0 µM,76% (active)

# From PubChem BioAssay (NCI)
